Results published in PubChem BioAssay AID1159580 (chemical genetic matrix, 2015).
In all, about 5,500 compounds went through this assay and about 2,000 (36%) were called active. Not shown: some 18% with an inconclusive outcome. The list shows a part of the results. Values without a mark were called inactive. Rule as the data show it: active = normalized growth mostly below about 0.91 (no sharp cut-off); inconclusive = no clear call, values can overlap the other calls; inactive = mostly above about 0.92.

Assay: chemical genetic growth profiling, strain panel (AID 1159580);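 also: tested at 20 µM; growth read once vehicle control cultures reached saturation at 30 °C; 1 = growth at the plate median or of vehicle wells; lower values mean less growth of the strain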
Conditions: S. cerevisiae deletion strains, growth OD

Q: With `CC1(C)CCC2(C(=O)O)CCC3(C)C(=CCC4C5(C)CCC(O)C(C)(C)C5C(O)CC43C)C2C1` (stereo not given) as the compound, how does the normalized growth (locus YAL021C, strain ccr4, stronger effect = lower value) read?
A: Its normalized growth is 1.

Q: What about the normalized growth (locus YAL026C, strain drs2, stronger effect = lower value) of the same compound?
A: The normalized growth was 1.04.

Q: And the normalized growth (locus YAL030W, strain snc1, stronger effect = lower value)?
A: Its normalized growth is 1.03.

Q: What about the normalized growth (locus YBL061C, strain skt5, stronger effect = lower value) of the same compound?
A: Its normalized growth is 1.03.

Q: And the normalized growth (locus YBR009C, strain hhf1, stronger effect = lower value)?
A: The normalized growth was 1.02.

Q: What about the normalized growth (locus YBR023C, strain chs3, stronger effect = lower value) of the same compound?
A: The normalized growth was 1.04.

Q: And the normalized growth (locus YBR171W, strain sec66, stronger effect = lower value)?
A: The normalized growth was 1.05.

Q: What about the normalized growth (locus YBR231C, strain swc5, stronger effect = lower value) of the same compound?
A: Its normalized growth is 1.03.

Q: And the normalized growth (locus YBR279W, strain paf1, stronger effect = lower value)?
A: Its normalized growth is 1.03.

Q: And the normalized growth (locus YCL011C, strain gbp2, stronger effect = lower value)?
A: The normalized growth was 1.02.

Q: And the normalized growth (locus YCL016C, strain dcc1, stronger effect = lower value)?
A: The normalized growth was 1.01.

Q: And the normalized growth (locus YCL069W, strain vba3, stronger effect = lower value)?
A: Its normalized growth is 1.03.

Q: What about the normalized growth (locus YCR088W, strain abp1, stronger effect = lower value) of the same compound?
A: The normalized growth was 1.04.

Q: What about the normalized growth (locus YDL005C, strain med2, stronger effect = lower value) of the same compound?
A: Its normalized growth is 0.246 (active).

Q: What about the normalized growth (locus YDL040C, strain nat1, stronger effect = lower value) of the same compound?
A: The normalized growth was 1.04.

Q: What about the normalized growth (locus YDR001C, strain nth1, stronger effect = lower value) of the same compound?
A: The normalized growth was 1.03.

Q: What about the normalized growth (locus YDR069C, strain doa4, stronger effect = lower value) of the same compound?
A: Its normalized growth is 1.11 [resistant] (active).

Q: And the normalized growth (locus YDR137W, strain rgp1, stronger effect = lower value)?
A: Its normalized growth is 0.871.

Q: And the normalized growth (locus YDR159W, strain sac3, stronger effect = lower value)?
A: The normalized growth was 1.01.

Q: And the normalized growth (locus YDR195W, strain ref2)?
A: Its normalized growth is 1.06.

Q: And the normalized growth (locus YDR297W, strain sur2, stronger effect = lower value)?
A: The normalized growth was 1.04.

Q: And the normalized growth (locus YDR334W, strain swr1, stronger effect = lower value)?
A: Its normalized growth is 1.04.

Q: And the normalized growth (locus YDR335W, strain msn5, stronger effect = lower value)?
A: Its normalized growth is 1.01.

Q: And the normalized growth (locus YDR392W, strain spt3, stronger effect = lower value)?
A: Its normalized growth is 0.966.

Q: What about the normalized growth (locus YEL003W, strain gim4, stronger effect = lower value) of the same compound?
A: Its normalized growth is 1.01.

Q: What about the normalized growth (locus YEL037C, strain rad23, stronger effect = lower value) of the same compound?
A: Its normalized growth is 1.02.

Q: And the normalized growth (locus YER015W, strain faa2, stronger effect = lower value)?
A: Its normalized growth is 1.03.

Q: What about the normalized growth (locus YER016W, strain bim1, stronger effect = lower value) of the same compound?
A: The normalized growth was 1.04.

Q: What about the normalized growth (locus YER111C, strain swi4, stronger effect = lower value) of the same compound?
A: Its normalized growth is 1.02.

Q: And the normalized growth (locus YER155C, strain BEM2 (second series), stronger effect = lower value)?
A: The normalized growth was 1.03.

Q: And the normalized growth (locus YFR010W, strain ubp6, stronger effect = lower value)?
A: The normalized growth was 1.06.

Q: And the normalized growth (locus YGL167C, strain pmr1, stronger effect = lower value)?
A: Its normalized growth is 1.05.

Q: And the normalized growth (locus YGL173C, strain kem1, stronger effect = lower value)?
A: The normalized growth was 1.03.

Q: What about the normalized growth (locus YGL227W, strain vid30, stronger effect = lower value) of the same compound?
A: The normalized growth was 1.04.

Q: What about the normalized growth (locus YGL240W, strain doc1, stronger effect = lower value) of the same compound?
A: Its normalized growth is 0.961.

Q: What about the normalized growth (locus YGL253W, strain hxk2, stronger effect = lower value) of the same compound?
A: Its normalized growth is 1.04.

Q: What about the normalized growth (locus YHR013C, strain ard1, stronger effect = lower value) of the same compound?
A: The normalized growth was 1.12.

Q: And the normalized growth (locus YHR027C, strain rpn1, stronger effect = lower value)?
A: Its normalized growth is 1.04.

Q: What about the normalized growth (locus YHR142W, strain chs7, stronger effect = lower value) of the same compound?
A: The normalized growth was 1.02.

Q: What about the normalized growth (locus YJL092W, strain hpr5, stronger effect = lower value) of the same compound?
A: Its normalized growth is 1.04.

Q: And the normalized growth (locus YJL095W, strain BCK1 (second series), stronger effect = lower value)?
A: The normalized growth was 1.05.

Q: And the normalized growth (locus YJL115W, strain asf1, stronger effect = lower value)?
A: Its normalized growth is 1.03.

Q: What about the normalized growth (locus YJL129C, strain trk1, stronger effect = lower value) of the same compound?
A: The normalized growth was 0.972.

Q: And the normalized growth (locus YJL154C, strain vps35, stronger effect = lower value)?
A: The normalized growth was 1.02.

Q: And the normalized growth (locus YJL164C, strain tpk1, stronger effect = lower value)?
A: Its normalized growth is 1.02.

Q: What about the normalized growth (locus YJL166W, strain qcr8, stronger effect = lower value) of the same compound?
A: Its normalized growth is 1.02.

Q: And the normalized growth (locus YJL187C, strain SWE1, stronger effect = lower value)?
A: The normalized growth was 1.03.

Q: And the normalized growth (locus YKL160W, strain elf1, stronger effect = lower value)?
A: The normalized growth was 1.03.

Q: What about the normalized growth (locus YKR026C, strain gcn3, stronger effect = lower value) of the same compound?
A: The normalized growth was 1.05.

Q: What about the normalized growth (locus YKR091W, strain srl3, stronger effect = lower value) of the same compound?
A: The normalized growth was 1.03.

Q: And the normalized growth (locus YLL001W, strain dnm1, stronger effect = lower value)?
A: The normalized growth was 1.02.

Q: What about the normalized growth (locus YLL026W, stronger effect = lower value) of the same compound?
A: Its normalized growth is 1.03.

Q: What about the normalized growth (locus YLL041C, strain sdh2, stronger effect = lower value) of the same compound?
A: Its normalized growth is 1.05.

Q: What about the normalized growth (locus YLR027C, strain aat2, stronger effect = lower value) of the same compound?
A: Its normalized growth is 1.04.

Q: What about the normalized growth (locus YLR221C, strain rsa3, stronger effect = lower value) of the same compound?
A: The normalized growth was 1.03.

Q: What about the normalized growth (locus YLR258W, strain gsy2, stronger effect = lower value) of the same compound?
A: Its normalized growth is 1.02.

Q: What about the normalized growth (locus YLR262C, strain YPT6 (second series), stronger effect = lower value) of the same compound?
A: The normalized growth was 0.938.

Q: What about the normalized growth (locus YLR320W, strain mms22, stronger effect = lower value) of the same compound?
A: Its normalized growth is 1.02.

Q: And the normalized growth (locus YLR342W, strain FKS1, stronger effect = lower value)?
A: Its normalized growth is 1.04.

Q: And the normalized growth (locus YLR357W, strain rsc2, stronger effect = lower value)?
A: The normalized growth was 1.01.

Q: And the normalized growth (locus YLR370C, strain arc18, stronger effect = lower value)?
A: Its normalized growth is 1.04.

Q: What about the normalized growth (locus YLR384C, strain iki3, stronger effect = lower value) of the same compound?
A: The normalized growth was 1.04.

Q: And the normalized growth (locus YML120C, strain ndi1, stronger effect = lower value)?
A: Its normalized growth is 1.02.

Q: And the normalized growth (locus YMR058W, strain fet3, stronger effect = lower value)?
A: The normalized growth was 1.01.

Q: And the normalized growth (locus YMR125W, strain sto1, stronger effect = lower value)?
A: The normalized growth was 1.03.

Q: And the normalized growth (locus YMR129W, stronger effect = lower value)?
A: Its normalized growth is 1.03.

Q: And the normalized growth (locus YMR205C, strain PFK2, stronger effect = lower value)?
A: The normalized growth was 1.02.

Q: What about the normalized growth (locus YMR231W, strain pep5, stronger effect = lower value) of the same compound?
A: Its normalized growth is 1.02.

Q: What about the normalized growth (locus YNL071W, strain lat1, stronger effect = lower value) of the same compound?
A: The normalized growth was 1.05.

Q: And the normalized growth (locus YNL209W, strain ssb2, stronger effect = lower value)?
A: The normalized growth was 1.04.

Q: What about the normalized growth (locus YNL248C, strain rpa49, stronger effect = lower value) of the same compound?
A: The normalized growth was 1.01.

Q: And the normalized growth (locus YNL322C, strain KRE1 (second series), stronger effect = lower value)?
A: The normalized growth was 1.05.

Q: What about the normalized growth (locus YNR049C, strain mso1, stronger effect = lower value) of the same compound?
A: Its normalized growth is 1.04.

Q: And the normalized growth (locus YOR001W, strain rrp6, stronger effect = lower value)?
A: The normalized growth was 0.964.

Q: And the normalized growth (locus YOR070C, strain gyp1, stronger effect = lower value)?
A: Its normalized growth is 1.03.

Q: What about the normalized growth (locus YOR080W, strain dia2, stronger effect = lower value) of the same compound?
A: Its normalized growth is 1.04.

Q: What about the normalized growth (locus YOR083W, strain WHI5, stronger effect = lower value) of the same compound?
A: The normalized growth was 1.02.

Q: What about the normalized growth (locus YOR106W, strain vam3, stronger effect = lower value) of the same compound?
A: Its normalized growth is 0.901.

Q: And the normalized growth (locus YOR265W, strain rbl2, stronger effect = lower value)?
A: The normalized growth was 1.02.

Q: And the normalized growth (locus YOR270C, strain vph1, stronger effect = lower value)?
A: Its normalized growth is 0.911.

Q: And the normalized growth (locus YOR290C, strain snf2, stronger effect = lower value)?
A: The normalized growth was 0.991.

Q: What about the normalized growth (locus YPL051W, strain arl3, stronger effect = lower value) of the same compound?
A: The normalized growth was 0.992.

Q: And the normalized growth (locus YPL078C, strain atp4, stronger effect = lower value)?
A: The normalized growth was 1.01.

Q: And the normalized growth (locus YPL106C, strain sse1, stronger effect = lower value)?
A: Its normalized growth is 1.03.

Q: And the normalized growth (locus YPL240C, strain hsp82, stronger effect = lower value)?
A: Its normalized growth is 1.03.
